Source: PubChem
B2AR ag: agonists of human beta-2 adrenergic receptor inducing internalization; response, % (test concentration not listed); P07550; 340,000 compounds, 0.43% hits; Am2.2-beta2AR cells, FAP receptor internalization, flow cytometry;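 active = response above a set limit, near 3 SD of response in nonfluorescent compounds, cut at about 42% in these data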
Target sequence (P07550 whole entry, looked up): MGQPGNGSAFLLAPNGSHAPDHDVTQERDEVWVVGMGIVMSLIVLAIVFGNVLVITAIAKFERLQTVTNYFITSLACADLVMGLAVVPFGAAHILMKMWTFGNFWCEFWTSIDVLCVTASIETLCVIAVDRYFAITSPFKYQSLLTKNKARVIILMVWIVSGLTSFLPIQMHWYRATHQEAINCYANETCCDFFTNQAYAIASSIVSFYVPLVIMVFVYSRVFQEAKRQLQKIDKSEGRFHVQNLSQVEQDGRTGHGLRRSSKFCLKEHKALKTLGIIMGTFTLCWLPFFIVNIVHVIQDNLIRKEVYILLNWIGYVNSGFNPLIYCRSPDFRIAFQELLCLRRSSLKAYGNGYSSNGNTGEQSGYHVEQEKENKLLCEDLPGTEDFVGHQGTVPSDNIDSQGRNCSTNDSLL
TIM10 inh: inhibits growth of TIM10 yeast strain; S. cerevisiae TIM10 strain growth, BacTiter-Glo luminescence, 24 h; inhibition, % at 10 µM; 330,000 compounds, 1.4% hits;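 active = inhibition of 40% or more at the single tested concentration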;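 note: wild-type TIM10 isogenic control strain grown at permissive 25 °C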
tim10-1 inh: growth inhibitors of tim10-1 mutant yeast | S. cerevisiae tim10-1 ts strain growth, BacTiter-Glo, 24 h | inhibition, % at 20 µM | 330,000 compounds, 2.2% hits;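 active = inhibition of at least 40%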;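 note: mutant grown at 25 °C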
tim23-1 inh: growth inhibitors of tim23-1 mutant yeast; 330,000 compounds, 1.3% hits; inhibition, % at 20 µM; S. cerevisiae tim23-1 growth, BacTiter-Glo luminescence, 24 h; AID 463212;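 active = growth inhibition of the mutant yeast at or above 50%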;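 note: temperature-sensitive mutant grown at 25 °C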
PfHsp90 set2: growth inhibition of yeast expressing Plasmodium Hsp90; S. cerevisiae expressing PfHsp90, BacTiter-Glo ATP, 48 h; yeast lacking PDR1 and PDR3 efflux regulators; inhibition, % at 9.4 µM; 310,000 compounds, 0.32% hits; AID 504621;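 active = every replicate shows inhibition above about 80%, whatever the replicate mean, limit read from the data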
tim10-1 confirm: tim10-1 yeast growth inhibition, confirmed | shares compounds with tim10-1 inh | S. cerevisiae tim10-1 ts strain growth, BacTiter-Glo, 24 h | inhibition, % at 20 µM | 7,400 compounds, 56% hits | AID 463213;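 active = inhibition of yeast growth at or above a set limit in either of two repeat tests at 20 µM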;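 note: tim10-1 mutant grown at permissive 25 °C to find synthetic lethal compounds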
Of the large screens only hits and unclear results are named; the others gave an inactive call (follow-up assays come after a bar, where shown). In the library only some 3.8% were active in any assay of this set; here they are far more common.

Cc1ccc(S(=O)(=O)N(C)C)cc1NC(=O)COC(=O)C1CC1	none
Cc1cccc(-n2nc(C(=O)c3ccco3)cc(-c3nc4ccccc4[nH]3)c2=N)c1	tim10-1 inh 50 | tim10-1 confirm inactive
Cc1ccc(CNS(=O)(=O)c2ccc(-n3cnnn3)c(C)c2)cc1	none
CCC1(c2ccccc2)NC(=O)N(CC(=O)Nc2ccc(S(=O)(=O)NC3=NCCCCC3)cc2)C1=O (stereo not given)	none (no result: PfHsp90 set2)
O=C(Nc1ccccc1Cl)C1C(c2ccccc2)C1(Cl)Cl (stereo not given)	none
CCOC(=O)c1cnc(Nc2nc3ccccc3o2)nc1CSc1nnc(C)s1	tim10-1 inh 49.5 | tim10-1 confirm inactive
CC(C)(C)OC(=O)N1CCC(C(=O)Nc2cccc(C(=O)NCCCc3ccccc3)c2)CC1	none (no result: TIM10 inh, tim10-1 inh, tim23-1 inh)
COc1ccc(N2C(=O)CC(N3CCC(O)(c4cccc(C(F)(F)F)c4)CC3)C2=O)cc1 (stereo not given)	tim10-1 inh 43.1 | tim10-1 confirm 33.5
O=C(NC1CCN(CCc2c[nH]c3ccccc23)CC1)c1ccccc1	tim10-1 inh 43 | tim10-1 confirm inactive
N#Cc1ccccc1CSCCNC(=O)Cc1c(F)cccc1Cl	none
N#CCc1nn(Cc2ccc(F)cc2)c(=O)c2ccccc12	none
O=C(NCC(c1ccco1)N1CCc2ccccc2C1)c1cccc(Br)c1 (stereo not given)	none
N/C(=N\OC(=O)c1ccc(Cl)cc1)c1ccc(Cl)cc1	tim10-1 inh 43.2 | tim10-1 confirm 33.6
COc1ccc(CNC(=O)C2CCN(S(=O)(=O)c3ccc4c(c3)CC(C)N4C(=O)C3CC3)CC2)cc1 (stereo not given)	none | tim10-1 confirm 31.2
Cc1ccc(SC2=C(Sc3ccc(C)cc3)C(=O)c3ccccc3C2=O)cc1	tim10-1 inh 43 | tim10-1 confirm inactive
Cc1ccc(S(=O)(=O)N(C)CC(=O)O/N=C(\N)c2cccc(Br)c2)cc1	tim10-1 inh 50 | tim10-1 confirm 52
CCC(=O)Oc1c(S(=O)(=O)c2ccc(C)cc2)c(C)nn1C(C)(C)C	tim10-1 inh 44 | tim10-1 confirm inactive
Cc1ccc(CC(=O)Nc2ccc(F)c([N+](=O)[O-])c2)cc1C	none
Nc1nn2c(-c3ccccc3)cc(=O)[nH]c2c1N=Nc1ccc(O)cc1	tim10-1 inh 40.7 | tim10-1 confirm inactive
O=C(NC(=S)NCCC1=CCCCC1)c1cncc(Br)c1	tim10-1 inh 42 | tim10-1 confirm inactive
Cc1ccc(NC(=S)NNC(=S)Nc2ccc(C)cc2)cc1	none (no result: TIM10 inh, tim10-1 inh, tim23-1 inh)
CN1CCN(NC(=O)c2ccc(Cl)c(S(=O)(=O)Nc3ccc(Cl)cc3)c2)CC1	none
CCCCC(CCC(=O)O)(C(=O)OCC)c1csc(Nc2ccccc2)n1 (stereo not given)	tim10-1 inh 42.1 | tim10-1 confirm inactive
CCCN(CCC)C(=O)c1cn(CC)c2ccc(S(=O)(=O)N3CCCCC3)cc2c1=O	none
CCCOc1ccc(C(=O)NNC(=S)NC(=O)c2cc(-c3ccc(Cl)cc3)nc3ccccc23)cc1	tim10-1 inh 46.3 | tim10-1 confirm 35.9
N/C(=N\OC(=O)Oc1ccccc1)c1cccc([N+](=O)[O-])c1	none
COC(=O)CN1C(=S)N(c2ccc(OC)cc2)C(=O)/C1=C/c1ccc(OC)cc1	tim10-1 inh 50 | tim10-1 confirm 37
CC(C)(C)n1nnnc1C(c1ccccn1)N(Cc1ccccc1)Cc1ccc(Cl)cc1 (stereo not given)	tim10-1 inh 50 | tim10-1 confirm 31
O=C1CN(c2nc(-c3cccnc3)nc3sc4c(c23)CCCC4)CCN1	tim10-1 inh 42 (no result: PfHsp90 set2) | tim10-1 confirm inactive
Oc1[nH]c2c(Cl)cc(Cl)cc2c1N=NC(=S)NCC1CCCO1 (stereo not given)	tim10-1 inh 46.3 | tim10-1 confirm inactive
OCC1(CO)CCCC(CO)(CO)C1O	none (no result: TIM10 inh, tim10-1 inh, tim23-1 inh)
COC(=O)c1cccc(CSc2nc(-c3ccccc3)c(C#N)c(=O)[nH]2)c1	tim10-1 inh 47.4 | tim10-1 confirm inactive
COc1ccc2nc(N/C(N)=N/C(=S)Nc3cccc(C)c3)nc(C)c2c1	none
Cc1sc2nc[nH]c(=S)c2c1-c1ccccc1	tim10-1 inh 40 | tim10-1 confirm inactive
CCOC(=O)c1ccc(N=c2ssnc2Cl)cc1	tim10-1 inh 41 | tim10-1 confirm 40
COc1cc(CN2C(=O)C(NC(=O)c3ccco3)(C(F)(F)F)C3=C2CC(C)(C)CC3=O)cc(OC)c1 (stereo not given)	tim10-1 inh 47 | tim10-1 confirm inactive
Cc1cccc(N/N=C(\C=N\N)C(=O)c2ccc(Br)cc2)c1	none (no result: B2AR ag, PfHsp90 set2)
Cc1ccccc1NC(=O)Cn1nnc(-c2ccc(CN3CCC(C)CC3)cc2)n1	none
COc1ccc(Cl)cc1C(=O)NC(=S)Nc1ccccc1N1CCOCC1	none
CCOC(=O)C1(CC)Oc2ccccc2C(c2ccc(OC)cc2)=C1C(=O)OC (stereo not given)	none
C=CCn1c(=O)/c(=C/c2ccc(Cl)cc2)s/c1=C(\C#N)c1nnc2n1CCCCC2	none (no result: TIM10 inh, tim10-1 inh, tim23-1 inh, PfHsp90 set2)
CN(C)S(=O)(=O)c1cccc(NC(=O)CSc2cccc3cccnc23)c1	none
Cc1nnc(NC(=O)c2cccc(F)c2)s1	none
COc1ccccc1C(=O)Nc1nc2ccc(S(C)(=O)=O)cc2s1	none
Cc1cc(C)nc(N2N=C(CSc3ccc(Cl)cc3)CC2=O)n1	tim10-1 inh 44.7 | tim10-1 confirm inactive
CC(C)(C)c1cc(CCC(=O)NN)cc(C(C)(C)C)c1O	none (no result: PfHsp90 set2)
Cc1cccc(OCC(=O)Nc2ccccc2N2CCCC2)c1C	none (no result: PfHsp90 set2)
COc1ccccc1-c1c(C)nn2c(N3CCC(C(N)=O)CC3)cc(C)nc12	none
CN1CCN(S(=O)(=O)c2cccc(C(=O)Oc3cccc(Br)c3)c2)CC1	tim10-1 inh 40.6 | tim10-1 confirm inactive
COc1cccc(NC=C2C(=O)OC(C)(C)OC2=O)c1	none
CCOc1ccccc1CNC(=O)c1ccc(NC(=O)C2=CSCCO2)cc1	tim10-1 inh 44.9 | tim10-1 confirm inactive
CN(C(=O)COC(=O)CCc1c[nH]c2ccccc12)c1ccccc1	tim10-1 inh 42.5 | tim10-1 confirm inactive
C/C(=N\OCc1ccc(C#N)cc1)c1ccc(S(=O)(=O)N(C)C)cc1	tim10-1 inh 42.3 | tim10-1 confirm 41.2
